In all, about 39,000 compounds went through this assay and about 1,500 (3.8%) were called active. This excerpt belongs to a sample that is enriched for actives.

In this test the test system is HSkMC (human skeletal muscle cells). The experiment in a line: cytotoxicity call (relative viability < 0.9). The note with it: 10 µM.
As for `C[C@@H]1CN([C@H](C)CO)C(=O)CCCn2nncc2CO[C@H]1CN(C)C(=O)Nc1cccc(C(F)(F)F)c1`, the cytotoxicity call was “inactive”.

Take `CCNC(=O)C[C@@H]1C=C[C@H](NC(=O)C2CC2)[C@@H](CO)O1`: the cytotoxicity call was “inactive”.

With `C[C@H]1CN([C@@H](C)CO)C(=O)Cc2cc(NC(=O)Nc3ccc(C(F)(F)F)cc3)ccc2O[C@@H]1CN(C)C(=O)Nc1ccccc1`, the cytotoxicity call was “inactive”.

For the compound `CN(C)C(=O)C[C@H]1C=C[C@@H](NC(=O)C2CCOCC2)[C@H](CO)O1`, the cytotoxicity call was “inactive”.

Turning to `CC1(C)OC2CC3C4CCC5=CC(=O)C=CC5(C)C4C(O)CC3(C)C2(C(=O)CO)O1` (configuration not stated), the cytotoxicity call is “inactive”.

In the case of `CC(C)NC(=O)Nc1ccc2c(c1)C(=O)N([C@@H](C)CO)C[C@@H](C)[C@H](CN(C)S(=O)(=O)c1cn(C)cn1)OCCCC[C@H](C)O2`, the cytotoxicity call is “inactive”.

In the case of `O=C(CCCCC(=O)N/N=C/[C@H](O)[C@@H](O)[C@H](O[C@@H]1O[C@H](CO)[C@H](O)[C@H](O)[C@H]1O)[C@H](O)CO)NO`, the cytotoxicity call was “inactive”.

For the compound `Cc1cccc(S(=O)(=O)N2C[C@H](O)COC[C@H]3O[C@H](CC(=O)NCc4ccncn4)CC[C@@H]32)c1`, the cytotoxicity call is “inactive”.

With `COc1ccccc1S(=O)(=O)N(C)C[C@@H]1OCc2cnnn2CCCC(=O)N([C@@H](C)CO)C[C@H]1C`, the cytotoxicity call is “inactive”.

Take `COC12C(COC(N)=O)C3=C(C(=O)C(C)=C(N)C3=O)N1CC1NC12` (configuration not stated): the cytotoxicity call was “inactive”.

Regarding `C[C@H](CO)N1C[C@H](C)[C@H](CN(C)S(=O)(=O)c2ccccc2)Oc2ccc(NS(=O)(=O)c3ccccc3)cc2CC1=O`, the cytotoxicity call is “inactive”.

Consider `CO[C@H]1C[C@H](O[C@@H]2/C(C)=C/C[C@@H]3C[C@@H](C[C@]4(CC[C@H](C)[C@@H](C5CCCCC5)O4)O3)OC(=O)[C@@H]3C=C(C)/C(=N/O)[C@H]4OC/C(=C\C=C\[C@@H]2C)[C@]43O)O[C@@H](C)[C@@H]1O`, for which the cytotoxicity call was “active”.

Turning to `C[C@@H]1CN([C@@H](C)CO)C(=O)Cc2cc(NC(=O)Nc3ccccc3)ccc2O[C@H]1CN(C)Cc1ccc(-c2ccccc2)cc1`, the cytotoxicity call was “inactive”.

As to `COc1ccc(NC(=O)Nc2ccc3c(c2)C(=O)N([C@H](C)CO)C[C@H](C)[C@@H](CN(C)C(=O)Nc2c(C)noc2C)OCCCC[C@@H](C)O3)cc1`, the cytotoxicity call is “inactive”.

`N#C[C@H]1N[C@@H](CO)[C@@H]1c1ccccc1`: the cytotoxicity call is “inactive”.

As for `COc1ccc(NC(=O)N(C)C[C@H]2Oc3ccc(NS(C)(=O)=O)cc3C(=O)N([C@H](C)CO)C[C@H]2C)cc1`, the cytotoxicity call is “inactive”.

For the compound `Cc1noc(C)c1NC(=O)Nc1ccc2c(c1)C(=O)N([C@@H](C)CO)C[C@@H](C)[C@H](CN(C)Cc1ccc(Cl)c(Cl)c1)OCCCC[C@H](C)O2`, the cytotoxicity call is “inactive”.

With `COC(=O)[C@@]12OC[C@]34[C@H]([C@@H](O)[C@@H]1O)[C@@]1(C)CC(=O)C(=O)[C@H](C)[C@@H]1C[C@H]3OC(=O)[C@H](OC(=O)/C=C(\C)C(C)C)[C@@H]24`, the cytotoxicity call was “active”.

For `C[C@@H]1CN([C@H](C)CO)C(=O)c2cccc(NS(=O)(=O)c3ccc(F)cc3)c2O[C@@H]1CN(C)S(=O)(=O)c1ccc(F)cc1`, the cytotoxicity call is “inactive”.

Turning to `CC1CC2C3CC(F)C4=CC(=O)C=CC4(C)C3(F)C(O)CC2(C)C1(O)C(=O)COC(=O)C(C)(C)C` (configuration not stated), the cytotoxicity call is “inactive”.

Take `C=CCNC1=C2C[C@@H](C)C[C@H](OC)[C@H](O)[C@@H](C)/C=C(\C)[C@H](OC(N)=O)[C@@H](OC)/C=C\C=C(/C)C(=O)NC(=CC1=O)C2=O`: the cytotoxicity call was “active”.

As to `C[C@@H]1CCCCO[C@H](CN(C)Cc2ccc(Cl)c(Cl)c2)[C@@H](C)CN([C@@H](C)CO)C(=O)c2cc(NS(=O)(=O)c3cn(C)cn3)ccc2O1`, the cytotoxicity call is “inactive”.
